From PMC4552634, “A New Set of Chemical Starting Points with Plasmodium falciparum Transmission-Blocking Potential for Antimalarial Drug Discovery” (PLoS ONE, 2015) come the findings set out here.

Among all 13,000 compounds or so, about 3,200 (25%) showed an effect of 50% or more. Some of the results follow.

The test system of the experiment is P. falciparum stage V gametocytes. The arrangement: BacTiter-Glo ATP luminescence viability of purified stage V gametocytes in 384-well plates, per cent inhibition versus DMSO. Particulars: 48 h, 5 µM; inhibitor.
As to `O=C(CCCCCNC(=O)c1ccc(O)c(-c2ccc(Cl)c(Cl)c2)c1)NC1CCCc2ccccc21` (stereo not drawn) [TCMDC-140866], the “% Inhibition” value is listed as 4.143%. As for `FC(F)(F)c1ccc2c(NCCCNc3ccnc4cc(C(F)(F)F)ccc34)ccnc2c1` [TCMDC-137736], the “% Inhibition” value worked out at 28.34%. To `CCOC(=O)c1ccc2nc(-c3ccc(C(=O)NCc4ccc(C(C)(C)C)cc4)cc3)[nH]c2c1` [TCMDC-140576] belongs -8.95%; to `CS(=O)(=O)NCCCNCc1ccc(-c2ccc(-c3nc4cc(C(F)(F)F)ccc4[nH]3)cc2)cc1.O=C(O)C(F)(F)F` [TCMDC-133080], -31.8%; to `Cc1ccc(Cc2c(N)nc3nc(N)nc(N)c3c2C)cc1` [TCMDC-138063], 9.056%. Take `O=C(Nc1ccc(Cl)c(Cl)c1)Nc1ccc(F)c([N+](=O)[O-])c1` [TCMDC-125042]: the “% Inhibition” value is on record as -17.87%.

Consider `CC(=O)Nc1ccc(CN2CCC(CNC(=O)c3cc(-c4cccc(Cl)c4)cs3)C2)cc1` (stereo not drawn) [TCMDC-134457], for which the “% Inhibition” value worked out at -3.132%. For `CC(C)(C)c1ccccc1SC1=C(O)CC2(CCNCC2)OC1=O` [TCMDC-140973], the “% Inhibition” value is recorded as 16.85%. To `Cc1cccc2c3c([nH]c12)C1(CCN(CCc2ccccc2)CC1)NC(C(=O)NCc1ccccc1)C3` (stereo not drawn) [TCMDC-141245] belongs -39.36%. `C=CCOc1ccc2ccccc2c1CNCCCCCCNCc1c(OCC=C)ccc2ccccc12` [TCMDC-137340]: the “% Inhibition” value is 119.9%. For `COc1ccc(N2CCN(CCCCNC(=O)c3ccc(NC(=O)c4ccc(Cl)c(Cl)c4)cc3)CC2)c(OC)c1` [TCMDC-138159], the “% Inhibition” value is recorded as 58.71%. To `Cc1cc(N2Cc3ccccc3C2)nc(Nc2cccc(C#N)c2)n1` [TCMDC-134199] belongs -14.79%; to `Cc1nc(-c2ccc(-c3ccc(C(=O)Nc4ccc(-n5ccnc5)c(N5CCN(C)CC5)c4)cc3)c(C)c2)no1` [TCMDC-131988], 33.17%. To `CNC(=O)NC1=NC(C)(C)N(OCCCOc2cc(Cl)c(Cl)cc2Cl)C(N)=N1` [TCMDC-131701] belongs 9.937%. To `NCC1CCCN1Cc1ccc(-c2ccc(-c3nc4ccc(C(F)(F)F)cc4[nH]3)cc2)cc1` (stereo not drawn) [TCMDC-132995] belongs 50.61%; to `CN1CC=C(c2c[nH]c3ccc(C(=O)c4nccs4)cc23)CC1` [TCMDC-137277], 17.28%; to `CCN(CC)CCNC(=O)c1ccc(Nc2ncc([N+](=O)[O-])c(Nc3ccccc3OC)n2)cc1` [TCMDC-138727], 73.19%. For `CCOC(=O)c1cc2c(CCN3C(=O)c4ccccc4C3=O)cn(C)c2cc1-c1ccncc1` [TCMDC-138099], the “% Inhibition” value came to 108.6%.

Take `O=C(CSc1ccccn1)Nc1c(F)cccc1F` [TCMDC-123935]: the “% Inhibition” value worked out at 16.99%. In the case of `COc1cc(NC(=O)CCCN2CCN(c3cccc(Cl)c3Cl)CC2)ccc1N1CCN(C(C)C)CC1` [TCMDC-136697], the “% Inhibition” value was 87.5%.

Turning to `Cc1nc2nc(N)nc(N)c2c(C)c1Cc1cccc(C(F)(F)F)c1` [TCMDC-137658], the “% Inhibition” value was found to be -3.325%. To `COc1cccc(CC(=O)N2CCC(n3c(C)nc4ccc(F)cc43)CC2)c1` [TCMDC-124792] belongs 80.7%; to `CN(C)CCN(Cc1ccccc1-c1ccc(CNCCc2ccccc2)cc1)C(=O)NC1CCCCC1` [TCMDC-140626], 107.8%; to `Nc1nc(N)c2c(ccc3c2ccn3Cc2cccc(F)c2)n1` [TCMDC-137810], 101.3%. To `CCCN(CCC)C(=O)c1cc(-c2cccc(C)c2)nc2ccccc12` [TCMDC-124452] belongs -15.82%. To `CCOc1ccc(-c2noc(-c3c[nH]c4ccccc4c3=O)n2)cc1` [TCMDC-125156] belongs 27.36%; to `Cc1ccc(CCC(C)NCC(O)c2cccc(C(F)(F)F)c2)cc1` (stereo not drawn) [TCMDC-131446], 13.09%; to `CC1CCc2c(C(=O)N3CCc4ccccc4C3)csc2C1` (stereo not drawn) [TCMDC-123624], 13.04%.

With `Cc1cc(C(F)(F)F)cc(-n2ncc(-c3ccc(C(=O)NCCNCc4ccccc4)cc3)c2N)n1` [TCMDC-136659], the “% Inhibition” value is reported as -53.07%. To `CCN(CC)CCN(Cc1ccc(-c2ccc(C(F)(F)F)cc2)cc1)C(=O)Cn1c(CCc2cc(F)c(F)c(F)c2)nc(=O)c2ccccc21` [TCMDC-140944] belongs 66.72%.

Take `CN(C(=O)C1(c2ccc(Cl)cc2)CC1)C1CCN(CCCCCNC(=O)/C=C/c2ccc(Cl)c(Cl)c2)CC1` [TCMDC-139987]: the “% Inhibition” value is -12.99%.

Turning to `CCOc1ccc(-c2nonc2NC(=O)c2ccccc2OC)cc1OCC` [TCMDC-125198], the “% Inhibition” value worked out at 87.63%. As to `CN(C)Cc1ccc(CN2CCN(CCOc3ccc(-c4ccc(Cl)cc4)cc3)CC2)o1` [TCMDC-138673], the “% Inhibition” value is 36.52%. Consider `C#CC[C@@H](NC(N)=O)C(=O)O` [TCMDC-131404], for which the “% Inhibition” value is listed as -1.405%. In the case of `CCCN1CCN(CCCNC(=O)c2cc3c(Cl)nc4ccc(C)cc4c3s2)CC1` [TCMDC-124441], the “% Inhibition” value amounted to 16.62%. Turning to `CCOc1ccccc1C1CCN(CCCCNC(=O)c2ccc(NC(=O)c3ccc(Cl)cc3)cc2)CC1` [TCMDC-138369], the “% Inhibition” value is -17.64%. In the case of `Oc1ccc(Nc2nc(NCc3ccco3)c3ccccc3n2)cc1` [TCMDC-124015], the “% Inhibition” value came out at -74.78%. To `Cc1cc(O)cc2c(C3CCN(CC4CCC(NC(=O)/C=C/c5ccccc5Cl)CC4)CC3)c[nH]c12` (stereo not drawn) [TCMDC-139924] belongs -46.01%; to `COc1ccc(CNCc2cccc(-c3csc(-c4nc5ccccc5[nH]4)c3)c2)cc1` [TCMDC-132734], -55.02%.

Consider `Cc1cc(C=C2SC(=Nc3ccccc3)N(C3CCCC3)C2=O)c(C)n1-c1ccc(Cl)cc1` [TCMDC-125698], for which the “% Inhibition” value came out at -5.321%. For `O=C(NCCCCN1CCN(c2cccc3c2CCCC3)CC1)c1ccc(NC(=O)c2ccc(Cl)cc2)cc1` [TCMDC-138513], the “% Inhibition” value amounted to -3.326%. To `CN(CCc1ccccc1)c1ncc(-c2cccc(CNCCC3CCCN3C)c2)cn1` (stereo not drawn) [TCMDC-133143] belongs 92.22%.
